NSD2 HMT inh = NSD2 histone methyltransferase inhibitors, primary screen, biochemical, AlphaScreen, single concentration, set 2; AID 743445, 2014; Histone-lysine N-methyltransferase NSD2 (Homo sapiens), O96028; NSD2 peptide methylation, 120 min; 310,000 compounds, 0.54% hits; inhibition, % at 12.5 µM; in the data active = inhibition above about 50%
ATG4B inhibitor = ATG4B protease inhibitors, primary screen, biochemical, fluorescence, uHTS | Cysteine protease ATG4B (Homo sapiens), Q9Y4P1 | ATG4B cleavage of LC3-PLA2, NBD-HPC fluorescence, 1 h | inhibition, % at 8.33 µM | 340,000 compounds, 0.51% hits | AID 504462, 2011; in the data active = inhibition above about 40%
CaV13 ICDI inh = Disruptors of the CACNA1D IQ motif to Ca2+-dependent inactivation inhibitor domain association, primary screening, Förster resonance energy transfer in intact living …; HEK cells, CFP/YFP FRET ICDI-IQ, plate reader, 10 min; percent FRET-ratio fall versus neutral wells; inhibition, % at 12.3 µM; 340,000 compounds, 0.098% hits;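 active = mean replicate inhibition of at least 30% and at least 1% of replicates passing that level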
Pemphigus Ab inh = inhibitors of pemphigus antibody binding to DSG3, primary screen, biochemical, bead-based, flow cytometry, scFv-GFP; 310,000 compounds, 0.48% hits; DSG3-coupled beads, scFv-anti-DSG3-GFP binding; hits give low values; AID 588358, 2011; binding (percent of control), % at 10 µM;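 active = binding more than 3 SD below its plate's average and above zero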;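 also: hits lower antibody fragment binding to DSG3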
Vif inh = HIV Vif self-association inhibitors, primary screen, imaging, HEK293T, single point; 340,000 compounds, 0.35% hits; AID 602346, 2012; HEK293T cells, Vif self-association by quenched fluorescence, 24 h; inhibition, % at 7.49 µM; in the data active = inhibition above about 50%, passing the limit was not always enough
N-glyco inh = increase of ERlucT glycosylation luciferase signal, primary screen, N-linked glycosylation inhibitor project, D54 ERlucT cells, luminescence, set 2 | D54 ERlucT glycosylation luciferase reporter, 24 h; percent of 100 nM tunicamycin response | reporter increase, % at 12.5 µM | 360,000 compounds, 0.23% hits | AID 588692, 2011;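 active = mean luciferase reporter signal, scaled so untreated is 0 and the glycosylation-blocking control 100, at or above a set limit in every replicate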;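 also: luciferase carries N-glycosylation sites so blocking glycosylation raises the light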
Hits are given with their value; n = inactive; u = inconclusive; x = no result given; + = active, no number. Most compounds without a hit are left out; they make up all but 1.9% or so of the library.

SMILES | NSD2 HMT inh | ATG4B inhibitor | CaV13 ICDI inh | Pemphigus Ab inh | Vif inh | N-glyco inh
CC(=O)c1sc(NC(=O)COc2ccc([N+](=O)[O-])cc2)nc1C | n | n | n | n | 98 | n
Cc1cc(C(=O)Nc2c(F)c(F)c(F)c(F)c2F)n(-c2ccccc2)n1 | n | n | n | n | 73 | n
CC(C)(C#N)NC(=O)C(=O)c1c(-c2ccccc2)cc2ccccn12 | n | n | n | n | n | n
CN(C)S(=O)(=O)c1ccc(N2C(=O)CC2(/C=C/c2ccccc2)C(=O)NC2CCCC2)cc1 (stereo not drawn) | n | n | n | n | n | n
O=C(Nc1nccs1)c1ccc(N2C(=O)[C@@H]3[C@H](C2=O)[C@H]2C=C[C@@H]3C2)cc1 | x | n | n | 68.8 | u | n
COc1ccc(CNC(=O)C2CCCN(S(=O)(=O)N3CC(C)CC(C)C3)C2)c(OC)c1 (stereo not drawn) | n | n | n | n | n | n
COc1ccc(N2CCN(S(=O)(=O)c3ccc(C(=O)NC4CCCC4)cc3)CC2)cc1 | n | n | n | 75 | n | n
COc1ccc(/C=C/C(=O)c2cc3cccc(OC)c3oc2=O)cc1 | n | n | n | 100 | n | n
N#Cc1ccc(-c2ccc(OCC(=O)Nc3cccnc3)cc2)cc1 | x | n | n | n | n | n
CC1CC(C)CN(C(=O)c2ccc3c(=O)n(Cc4ccc5c(c4)OCO5)c(=S)[nH]c3c2)C1 (stereo not drawn) | n | 101 | n | n | n | n
C=C1C(=O)O[C@@H]2[C@H]1[C@@H](OC(=O)/C(C)=C/C)C/C(C)=C\C(=O)/C=C(\C)[C@@H]2O | x | n | n | n | 97.1 | n
COc1ccc2cc(CCNS(=O)(=O)c3ccc(NC(C)=O)cc3)c(=O)[nH]c2c1 | n | n | n | n | 57 | n
O=C(Cn1nc(C(=O)O)c2ccccc2c1=O)Nc1ccc(Cl)c(S(=O)(=O)N2CCOCC2)c1 | n | n | n | 69 | n | n
Cc1cc(S(=O)(=O)N2CCOCC2)ccc1OCC(=O)N1CCCC1 | n | n | n | n | 65 | n
CC12CCC(C(=O)C1)C1(C)CCCC(=O)C21 (stereo not drawn) | n | n | n | n | n | n
O=C(O)c1ccc(-c2ccc(/C=C3\NC(=O)N(Cc4ccc(Cl)cc4)C3=O)o2)cc1 | n | n | 48 | n | n | n
O=c1[nH]c2ccccc2cc1CN(c1ccccc1)S(=O)(=O)c1ccccc1 | n | n | n | n | n | n
COc1ccc2c(c1)C(=O)N1[C@H]3c4cc(C)ccc4OC[C@@H]3[C@H](c3ccccc3)[C@]1(C)C(=O)N2 | x | n | n | n | n | n
CCS(=O)(=O)C1=NN2C(=N)/C(=C\c3ccc(SCc4ccco4)o3)C(=O)N=C2S1 | 95 | n | n | n | n | n
COc1cc2c3nnc(-c4ccc(F)cc4)c-3cn(Cc3ccc(F)cc3)c2cc1OC | x | n | n | n | 94 | n
Cc1ccc(SCC(=O)OCC(=O)Nc2ccc3[nH]c(=O)[nH]c3c2)cc1C | n | n | n | n | n | n
COc1ccccc1C(=O)Nc1c2c(nn1-c1cccc(C)c1C)CS(=O)(=O)C2 | n | n | n | 32 | n | n
Cc1ccc(CNC(=O)c2ccc3c(c2)NC(=O)C(N2CCOCC2)S3)cc1 (stereo not drawn) | n | n | n | n | n | n
COc1cc(S(=O)(=O)NCc2ccncc2)c(OC)cc1Br | n | n | n | n | n | n
COc1cc2sc3cc(NCC[C@@H]4CCCN4C)ccc3c(=O)c2cc1OC | x | n | 36.2 | n | n | n
SMILES | NSD2 HMT inh | ATG4B inhibitor | CaV13 ICDI inh | Pemphigus Ab inh | Vif inh | N-glyco inh
O=C(O)c1ccc2c(=O)n3c(nc2c1)/C(=C/c1ccc(F)cc1)CC3 | n | n | n | n | x | n
Cc1ccc(NC(=O)c2ccc(OCc3c(C)noc3C)cc2)cc1C | n | n | n | n | n | n
O=C(CC1S/C(=N\S(=O)(=O)c2ccc(F)cc2)N(c2ccccc2)C1=O)Nc1ccccc1 (stereo not drawn) | n | n | n | 79.3 | n | n
O=C1c2ccccc2C(=O)c2c(Nc3ccc(CCO)cc3)ccc(O)c21 | n | n | n | n | n | n
O=C(c1ccccc1F)N(Cc1nc2ccccc2c(=O)[nH]1)C1CCCC1 | n | n | n | n | n | n
O=C(Nc1cc(Br)c(O)c(Br)c1)c1cccc(NC(=O)c2ccco2)c1 | n | n | n | n | n | n
C[C@@H]1CN([C@H](C)CO)C(=O)CCCn2cc(nn2)CO[C@H]1CN(C)C(=O)c1ccccc1 | x | x | n | x | 70 | n
CCOc1ccc(/C=C/C(=O)c2ccccc2)cc1OC | n | n | n | n | n | 26
O=C(COc1ccc(S(=O)(=O)N2CCOCC2)cc1Cl)NCCN1CCOCC1 | n | n | n | n | n | n
O=C(NC1CCCC1)c1cccc2c1C(=O)c1ccc(N3CCCCC3)cc1S2(=O)=O | x | n | n | n | n | n
CCc1ccc(S(=O)(=O)Nc2ccc(O)c3c(=O)cc(-c4ccccc4Cl)oc23)cc1 | x | n | n | n | n | n
Cc1ccc(CN(Cc2ccco2)C(=O)c2ccco2)cc1 | n | n | n | n | n | n
CC(C)CCNC(=O)CCc1nnc(COc2ccccc2)o1 | n | n | n | n | 85.5 | n
Cc1cc2c(=Cc3ccc(N(C)C)cc3)c3ccccc3n2[n+]1C | 55 | n | n | n | n | 66
COc1ccc(NC(=O)c2ccc(-c3ccccc3)cc2)cc1S(=O)(=O)N1CCOCC1 | n | n | n | 88 | n | n
COC(=O)c1cc(Cl)c(NC(=O)c2ccc(C(C)(C)C)cc2)cc1OC | n | n | n | n | n | n
Cn1c(=O)[nH]c(=O)c2c1nc(SCC(N)=O)n2Cc1cccc(Br)c1 | n | n | n | n | u | 27
COc1ccc2c(C)c(Cl)c(=O)oc2c1 | n | n | x | n | 53 | n
Cc1ccc2[nH]c(=O)c(CN(CCCN3CCOCC3)C(=O)NC3CCCCC3)cc2c1 | n | n | n | 93.5 | n | n
O=c1ccn([C@@H]2O[C@H](CNCc3ccc(-n4cccn4)cc3)[C@@H](O)[C@H]2O)c(=O)[nH]1 | x | n | n | n | 95.6 | n
Cc1ccsc1/C=C1\CCC(C2CCCC2)C1=O (stereo not drawn) | n | n | n | n | n | n
C/C(=N\NC(=O)Cc1ccc(F)cc1)c1ccc(O)cc1 | n | n | n | n | x | n
CCOc1ccccc1N1CCN(CC(O)COC2CCCc3ccccc32)CC1 (stereo not drawn) | n | n | n | -39 | n | n
COc1ccc(C(=O)/C=C/c2ccccc2)c(OC)c1 | x | n | x | n | n | n
COc1ccc(-c2ccc(/C=C3/C(=N)N4C(C)=CSC4=NC3=O)o2)c([N+](=O)[O-])c1 | n | n | n | n | n | n
Cc1ccc(S(=O)(=O)NCC(=O)Nc2cccc([N+](=O)[O-])c2)cc1 | n | n | n | n | n | n
CCCC[n+]1ccn(-c2nc3ccccc3nc2[N-]S(=O)(=O)c2ccc(C)cc2)c1 | n | n | n | n | n | n
Cc1ccc(C(=O)O)cc1N1C(=O)c2cccc3c([N+](=O)[O-])ccc(c23)C1=O | n | n | n | n | n | n
